PubChem BioAssay (NCI)
Several values for one entry are separate records, joined by “and”; a condition that tells them apart may be missing. Equal values may be shown once. The panel holds about 83,000 compounds, 20% with a hit somewhere; the sample as a whole holds those more often.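 Compound tested at a single concentration for 48 hours in 96-well plates; a percent growth value below 10 was scored as active.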 Activity calls are given as the source filed them.

How the values were obtained:
Experiment in all cases: NCI-60 one-dose screen, 48 h (100 = growth as untreated, 0 = no growth, -100 = all killed)
HCT-15 colon = conditions: 10 µM
HT29 colon = conditions: 10 µM
SNB-75 CNS = conditions: 10 µM
SNB-19 CNS = conditions: 10 µM
U251 CNS = conditions: 10 µM
PC-3 prostate = conditions: 10 µM
SK-MEL-5 melanoma = conditions: 10 µM
UACC-62 melanoma = system: UACC-62 melanoma
LOX IMVI melanoma = conditions: 10 µM
SK-MEL-28 melanoma = conditions: 10 µM
SK-MEL-2 melanoma = conditions: 10 µM
EKVX NSCLC = conditions: 10 µM
SN12C renal = conditions: 10 µM
TK-10 renal = system: TK-10 renal
ACHN renal = conditions: 10 µM
CAKI-1 renal = conditions: 10 µM
CCRF-CEM leukemia = conditions: 10 µM
UO-31 renal = conditions: 10 µM
A498 renal = conditions: 10 µM
HL-60(TB) leukemia = conditions: 10 µM

Measured: growth

O=[P+](O)c1ccccc1
inactive: HCT-15 colon 108% | HT29 colon 118% | SNB-75 CNS 97.4% | SNB-19 CNS 106% | U251 CNS 104% | PC-3 prostate 93.6% | SK-MEL-5 melanoma 106% | UACC-62 melanoma; 10 µM unless noted 105% | LOX IMVI melanoma 102% | SK-MEL-28 melanoma 104% | SK-MEL-2 melanoma 109% | EKVX NSCLC 115% | SN12C renal 104% | TK-10 renal; 10 µM unless noted 117% | ACHN renal 102% | CAKI-1 renal 103% | CCRF-CEM leukemia 79.9%

CC/C(=C/c1ccc(OC)cc1OC)[N+](=O)[O-]
active: HCT-15 colon -35.9% | HT29 colon -1.29% | UACC-62 melanoma; 10 µM unless noted -36.2% | LOX IMVI melanoma -85.1% | SK-MEL-28 melanoma 2.66% | ACHN renal -43.1%
inactive: SNB-75 CNS 44.9% | SNB-19 CNS 41.6% | U251 CNS 43.5% | PC-3 prostate 50% | SK-MEL-5 melanoma 38.1% | SK-MEL-2 melanoma 34.4% | EKVX NSCLC 79.9% | SN12C renal 15.9% | UO-31 renal 28.1% | TK-10 renal; 10 µM unless noted 11.1% | CAKI-1 renal 49.2% | A498 renal 76.8% | HL-60(TB) leukemia 15.7%

N#CCc1ccccc1
inactive: HCT-15 colon 102% | HT29 colon 114% | SNB-75 CNS 105% | SNB-19 CNS 98.6% | U251 CNS 95.8% | PC-3 prostate 96.9% | SK-MEL-5 melanoma 99.4% | UACC-62 melanoma; 10 µM unless noted 102% | LOX IMVI melanoma 94.1% | SK-MEL-28 melanoma 106% | SK-MEL-2 melanoma 99.9% | SN12C renal 99.6% | UO-31 renal 93% | TK-10 renal; 10 µM unless noted 108% | ACHN renal 108% | CAKI-1 renal 104% | CCRF-CEM leukemia 97.3%

NC(=O)c1cc([N+](=O)[O-])c(Cl)c([N+](=O)[O-])c1
active: HT29 colon -7.93% | CCRF-CEM leukemia -32.4%
inactive: HCT-15 colon 45.5% | SNB-75 CNS 98.6% | SNB-19 CNS 107% | U251 CNS 69.4% | PC-3 prostate 62.2% | SK-MEL-5 melanoma 107% | UACC-62 melanoma; 10 µM unless noted 100% | LOX IMVI melanoma 24.7% | SK-MEL-28 melanoma 118% | SK-MEL-2 melanoma 154% | EKVX NSCLC 98.3% | SN12C renal 100% | TK-10 renal; 10 µM unless noted 84.1% | ACHN renal 92.7% | CAKI-1 renal 87.6%

CC1CCC2(OC1)OC1C(O)C3C4CCC5CC(OC6OC(CO)C(OC7OC(CO)C(O)C(OC8OCC(O)C(O)C8O)C7OC7OC(CO)C(O)C(OC8OC(CO)C(O)C(O)C8O)C7O)C(O)C6O)C(O)CC5(C)C4CCC3(C)C1C2C (stereo not drawn)
active: HT29 colon -40.5% | SNB-75 CNS -32% | SNB-19 CNS -71.7% | U251 CNS -51.1% | PC-3 prostate -93.4% | SK-MEL-5 melanoma -62.2% | UACC-62 melanoma; 100 µM -89.7% and -92% | LOX IMVI melanoma -69.8% | SK-MEL-2 melanoma 8.3% | EKVX NSCLC -17.2% | SN12C renal -26.9% | UO-31 renal -96.8% | TK-10 renal; 10 µM -27.4% | TK-10 renal; 100 µM -99% and -94% | ACHN renal 1.57% | CAKI-1 renal -63% | HL-60(TB) leukemia -17.1% | CCRF-CEM leukemia -15.7%
inactive: HCT-15 colon 37.3% | UACC-62 melanoma; 10 µM 22.5%

CCCCCCCC[N+]12CN3CN(CN(C3)C1)C2
inactive: HCT-15 colon 96.7% | HT29 colon 112% | SNB-75 CNS 89.4% | SNB-19 CNS 90.1% | U251 CNS 101% | PC-3 prostate 96.7% | SK-MEL-5 melanoma 98% | UACC-62 melanoma; 10 µM unless noted 91.7% | LOX IMVI melanoma 97.5% | SK-MEL-28 melanoma 98.8% | SK-MEL-2 melanoma 120% | SN12C renal 96.8% | UO-31 renal 87.9% | TK-10 renal; 10 µM unless noted 99.8% | ACHN renal 99.5% | CAKI-1 renal 92.5% | A498 renal 95.2% | HL-60(TB) leukemia 137% | CCRF-CEM leukemia 97.1%

COc1ccccc1[As]=[As]c1ccccc1OC (stereo not drawn)
active: HCT-15 colon -87.2% | HT29 colon -76.9% | SNB-75 CNS -91.8% | SNB-19 CNS -84.5% | U251 CNS -83.3% | PC-3 prostate -78.9% | SK-MEL-5 melanoma -99.3% | UACC-62 melanoma; 10 µM unless noted -84.6% | LOX IMVI melanoma -97.3% | SK-MEL-28 melanoma -83% | SK-MEL-2 melanoma -86.9% | EKVX NSCLC -67.7% | SN12C renal -83.3% | UO-31 renal -93.1% | TK-10 renal; 10 µM unless noted -95.8% | ACHN renal -96.9% | CAKI-1 renal -86.5% | HL-60(TB) leukemia -37.1% | CCRF-CEM leukemia 2.34%
